# Data reported in PubChem BioAssay (NCI).
# Compounds without any hit were thinned out: in the full panel of roughly 83,000, 20% have a hit.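 Each cell line was grown in a 96-well plate and treated with one concentration of compound for 48 hours. Values below 10 were considered active.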 A number with no mark means an inactive call. Active and inactive are the calls of the source.
# Key:
# Test in all cases: NCI-60 one-dose screen, 48 h (100 = growth as untreated, 0 = no growth, -100 = all killed)
# Details in all cases: 10 µM unless noted
# HCT-15 colon = test system: HCT-15 colon
# HT29 colon = test system: HT29 colon
# SNB-75 CNS = test system: SNB-75 CNS
# SNB-19 CNS = test system: SNB-19 CNS
# U251 CNS = test system: U251 CNS
# SK-MEL-5 melanoma = test system: SK-MEL-5 melanoma
# UACC-62 melanoma = test system: UACC-62 melanoma
# LOX IMVI melanoma = test system: LOX IMVI melanoma
# SK-MEL-28 melanoma = test system: SK-MEL-28 melanoma
SMILES,growth (HCT-15 colon),growth (HT29 colon),growth (SNB-75 CNS),growth (SNB-19 CNS),growth (U251 CNS),growth (SK-MEL-5 melanoma),growth (UACC-62 melanoma),growth (LOX IMVI melanoma),growth (SK-MEL-28 melanoma)
c1csc(C2=NN3C(C2)c2ccccc2OC3c2ccncc2)c1 (stereo unspecified),95.5%,107%,82.2%,90.5%,91.5%,92.7%,94.1%,89.3%,107%
Cc1cc(C)nc(SC2=C(Nc3cc(Cl)ccc3O)C(=O)N(Cc3ccccc3)C2=O)n1,92.1% [30 µM],108% [30 µM],81% [30 µM],89.6% [30 µM],87.5% [30 µM],49% [30 µM],70.6% [30 µM],71.1% [30 µM],106% [30 µM]
CC(O)CN(CC(C)O)c1ccc2c(c1)Cc1cc([N+](=O)[O-])ccc1-2 (stereo unspecified),83.5%,103%,87.5%,98.9%,102%,103%,95.7%,96.2%,109%
COc1cc(-c2ccc3c(c2)NC(=O)/C3=C\c2ccc[nH]2)ccc1O,14.1%,18.9%,47.2%,34.8%,15.4%,-27.5% (active),32.2%,-8.36% (active),37.5%
